Screening data from PubChem.
NR5A2 inv ag: NR5A2 inverse agonism in reporter assay; actives 0.13% (n = 360,000); inhibition, % at 3.6 µM; HEK293T StAR-luciferase reporter, LRH-1 transfected, 24 h; O00482; AID 602396;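 active = inhibition above the mean inhibition of all tested compounds plus 3 SD, cut at about 73% in these data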;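 also: 0% = DMSO wells and 100% = reporter-only cells lacking LRH-1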
Target sequence (O00482 whole entry, looked up): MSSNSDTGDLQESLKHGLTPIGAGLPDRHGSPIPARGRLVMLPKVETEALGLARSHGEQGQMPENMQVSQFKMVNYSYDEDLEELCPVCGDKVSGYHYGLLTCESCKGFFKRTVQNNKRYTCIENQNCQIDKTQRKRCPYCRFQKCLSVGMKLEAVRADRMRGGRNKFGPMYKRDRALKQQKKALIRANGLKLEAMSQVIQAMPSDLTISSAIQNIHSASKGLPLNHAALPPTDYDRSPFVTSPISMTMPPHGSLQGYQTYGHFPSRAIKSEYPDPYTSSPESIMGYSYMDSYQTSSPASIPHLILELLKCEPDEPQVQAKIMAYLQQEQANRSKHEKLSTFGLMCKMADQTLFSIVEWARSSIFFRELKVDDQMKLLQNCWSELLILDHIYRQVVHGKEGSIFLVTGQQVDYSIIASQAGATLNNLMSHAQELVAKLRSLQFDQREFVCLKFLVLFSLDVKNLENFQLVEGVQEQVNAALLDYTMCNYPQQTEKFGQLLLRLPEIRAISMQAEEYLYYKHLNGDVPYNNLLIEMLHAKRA
NCOA3 inh: inhibits human SRC3 coactivator. inhibition, % at 3.6 µM. HEK293 GAL4-SRC3 luciferase reporter, luminescence. actives 0.17% (n = 360,000). Q9Y6Q9;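 active = inhibition above a per-campaign cutoff, the mean of all compounds plus 3 SD, cut at about 60% in these data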;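 also: 0% = DMSO-treated cells and 100% = gossypol-treated cells at 36 µM; higher means less SRC3-driven luciferase light from the GAL4 reporter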
GalR3 antagonist: antagonists of human GalR3 | HEK293 GalR3-CNG cAMP membrane potential fluorescence; galR3 body fused to GalR1 C-terminus | inhibition, % at 3 µM | actives 0.44% (n = 360,000);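 active = inhibition above the screen-wide average plus 3 SD, cut at about 13% in these data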;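 also: forskolin and galanin both at EC90 stimulate the cells; cAMP rise reported by CNG channel membrane potential dye signal; 0% = forskolin plus galanin with DMSO and 100% = forskolin alone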
NCOA2 inhibitor: human SRC2 (NCOA2) inhibition | actives 0.17% (n = 370,000) | HEK293 GAL4-SRC2 luciferase reporter, luminescence | AID 651957 | Q15596 | inhibition, % at 9 µM;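 active = inhibition above the mean inhibition of all tested compounds plus 3 SD, set per campaign, cut at about 52% in these data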;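 also: 0% = DMSO treated cells and 100% = cells given Gossypol at 36 µM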
SRC1 inh: inhibits human SRC1 coactivator; AID 588354; HEK293 GAL4-SRC1 luciferase reporter, luminescence; actives 0.12% (n = 360,000); inhibition, % at 3.6 µM;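 active = inhibition above the campaign mean plus 3 SD, with each screening campaign given its own cutoff, cut at about 60% in these data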;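 also: 0% = DMSO treated cells and 100% = gossypol at 36 µM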
NR2F2 inh: NR2F2 (human) inhibition, primary screen; HEK293T NGFI-A luciferase reporter, luminescence; inhibition, % at 8.6 µM; actives 0.7% (n = 370,000);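 active = inhibition above a per-plate cutoff, mean inhibition of test wells between control levels plus 3 SD, cut at about 38% in these data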;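 also: cells cotransfected with COUP-TFII expression vector driving the NGFI-A reporter; 0% = median of COUP-TF2 test wells and 100% = reporter-only cells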
Gal4-VP16 ctr: counter-screen for COUP-TFII antagonists: inhibitors of VP16. actives 25% (n = 2,500). shares compounds with NR2F2 inh. inhibition, % at 8.5 µM. AID 687007. HEK293 Gal4-VP16 luciferase reporter, luminescence; in the data active = inhibition above about 13%
NR2F2 inh conf: confirmation of human COUP-TFII (NR2F2) inhibitors | shares compounds with NR2F2 inh | HEK293 NGFI-A luciferase reporter, luminescence | inhibition, % at 8.5 µM | actives 45% (n = 2,500) | AID 687008;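 active = mean inhibition over three repeats above a set limit taken from the earlier primary screen, cut at about 38% in these data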;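 also: 100% = cells given the luciferase reporter alone without the COUP-TF2 vector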
The depositor's hits bear a star; i = inactive; / = no result shown. An excerpt weighted towards active compounds, which were near 1.1% of everything screened.

SMILES | NR5A2 inv ag | NCOA3 inh | GalR3 antagonist | NCOA2 inhibitor | SRC1 inh | NR2F2 inh | Gal4-VP16 ctr | NR2F2 inh conf
COCC(=O)N[C@@H]1C[C@@H]2O[C@H](CO)CC[C@@H]2O[C@@H]1CCc1ccc(-c2ccccc2)cc1 | / | / | / | 15.4 | / | 13.6 | / | /
CCOc1ccc(S(=O)(=O)Nc2nc3ccccc3nc2Cl)cc1 | 3.4 | -10.6 | -7.6 | -10.4 | -0.2 | 16.7 | / | /
CCOC(=O)N1CCN(S(=O)(=O)c2cc(OCC(=O)NC3CCCCC3)c(C)cc2Cl)CC1 | 3.7 | 17.0 | -3.4 | 8.2 | -4.6 | 14.8 | / | /
Cc1ccc(NC(=O)c2cc(S(=O)(=O)NCCC3=CCCCC3)ccc2F)cc1 | 37.5 | 22.1 | -6.6 | 30.8 | 21.5 | 60.8* | 2.9 | 33.4
Cn1nc(C(C)(C)C)cc1C(=O)N1CCCCC1c1cc(C(=O)Nc2ccc(F)c(Cl)c2)no1 (stereo not drawn) | 14.9 | 26.8 | -7.0 | -25.3 | 14.4 | 41.0* | 2.8 | 13.4
CC(=O)c1ccc(OCCCC(=O)Nc2ccc(C)c(S(=O)(=O)N3CCCCC3)c2)cc1 | 12.9 | 11.1 | 3.8 | 37.5 | 18.4 | 61.2* | 11.3 | 40.4*
CCCCNC(=O)COC(=O)c1c2c(nc3ccccc13)/C(=C/c1cccs1)CC2 | 46.3 | -14.7 | -8.5 | -7.7 | -2.3 | 30.6 | / | /
CN(C)c1ccc(Nc2ncnc3ccc(Br)cc23)cc1 | -35.3 | 43.4 | -8.2 | 27.5 | 39.6 | 38.2* | -6.1 | 6.0
COC(=O)C1=C(C(=O)OC)[C@@]2([C@H](Cc3ccc(C)cc3)Nc3ccccc3)C=C[C@@H]1O2 | / | / | / | / | / | 48.8* | -1.8 | 24.0
C/C(=N/NC(=O)c1cccnc1)c1cccc(O)c1 | / | / | / | -15.5 | / | -13.4 | / | /
O=C(c1ccncc1)N1CCC(Oc2cccnc2)CC1 | / | / | / | 22.4 | / | -1.5 | / | /
O=C(NCc1cccs1)C1CCC(CNS(=O)(=O)c2cccc3cccnc23)CC1 (stereo not drawn) | / | / | / | -12.3 | / | 4.7 | / | /
N#Cc1c(NC(=O)CCCC(=O)O)sc2c1CCCCC2 | -27.4 | -13.3 | 0.3 | 61.2* | -66.1 | 46.3* | 16.7* | 1.2
O=C(Nc1ccccc1)c1cc(C2CCCN(C(=O)C3CC3)C2)on1 (stereo not drawn) | -0.1 | 12.0 | -5.6 | -52.4 | 12.8 | 15.8 | / | /
Nc1ccc2c(c1)OC1(CCCC1)O2 | 25.6 | 54.5 | -3.3 | 66.1* | 50.5 | 64.6* | -10.4 | 11.3
COc1cc(C(C)=O)ccc1OCC(=O)Nc1ccc(C)c(S(=O)(=O)N2CCCCCC2)c1 | 15.5 | 26.5 | -5.3 | 19.9 | 4.2 | 47.2* | -6.4 | 19.7
COC(=O)C1CN(CCc2ccccc2)CCS(=O)(=O)N1Cc1ccc(C(F)(F)F)cc1 (stereo not drawn) | / | / | / | 0.6 | / | 8.4 | / | /
COc1ccc(F)cc1CSc1nnnn1-c1ccc(O)cc1 | 21.1 | 17.4 | -8.9 | 12.2 | 8.5 | 2.9 | / | /
C=C(C)C#CCNCc1ccccc1 | / | / | / | -12.9 | / | -3.6 | / | /
O=C(c1ccc(Cl)c(S(=O)(=O)N2CCCCCC2)c1)N1CCN(c2ccccn2)CC1 | 23.8 | 20.5 | -8.5 | 15.9 | 0.0 | 42.3* | -1.4 | 24.5
CCCCNC(=O)C1(C)CCN1C(=O)c1ccc2c(c1)C(C)(C)CCC2(C)C (stereo not drawn) | 15.8 | 3.3 | -6.2 | 27.9 | 0.7 | 20.1 | / | /
c1ccc(CCNc2nc(-c3ccccn3)nc3ccccc23)cc1 | 63.5 | 32.7 | -3.4 | -18.0 | 16.4 | 50.2* | -12.8 | 31.8
COc1ccc(C2=NS(=O)(=O)N(C)C(C(=O)N3CCc4ccccc4C3)=C2)cc1OC | 46.0 | 8.0 | 3.4 | -0.3 | 1.5 | 39.2* | 5.8 | 21.6
CC1CN(c2nc3ccccc3nc2SCC(=O)N2CCN(S(=O)(=O)c3ccccc3)CC2)CC(C)O1 (stereo not drawn) | / | / | / | 11.9 | / | 42.7* | 3.0 | 9.6
CN(Cc1cccc2cnccc12)C(=O)c1cc(COc2ccc(F)cc2F)on1 | 29.1 | 27.3 | -3.4 | 12.9 | 22.0 | 45.0* | -4.0 | 19.7
SMILES | NR5A2 inv ag | NCOA3 inh | GalR3 antagonist | NCOA2 inhibitor | SRC1 inh | NR2F2 inh | Gal4-VP16 ctr | NR2F2 inh conf
CCOC(=O)c1c(NC(=O)CN(CC)CC)sc2c1CCN(C(=O)OCC)C2 | 25.9 | 3.1 | -12.4 | -12.5 | 1.0 | 11.7 | / | /
C=CCN1C(=O)[C@@H](CC(=O)NCc2cccc(C(F)(F)F)c2)[C@]2(C(=O)OC)CCCCC=C12 | / | / | / | 12.4 | / | -2.0 | / | /
COc1ccc(CCNC(=O)c2ccc(CS(=O)(=O)c3ccc(Cl)cc3)o2)cc1OC | 31.0 | 25.3 | -4.3 | 14.9 | 10.9 | 48.6* | 1.2 | 26.7
O=C(Cc1ccccc1)Nc1ccc(C(=O)NCC2COc3ccccc3O2)cc1 (stereo not drawn) | 33.9 | -19.3 | -10.8 | -8.2 | 8.5 | -5.9 | / | /
CC1CCCCN1c1ncnc(N)c1[N+](=O)[O-] (stereo not drawn) | 5.4 | 43.1 | -0.3 | 42.6 | 45.0 | 37.3 | / | /
COc1ccc(-n2c(C)cc(-c3cn4cccc(C)c4n3)c2C)cc1 | 3.1 | -15.0 | -7.8 | -40.4 | 1.4 | 6.9 | / | /
S=C(NCC1(c2ccccc2)CCCC1)Nc1ccccc1 | 14.1 | 18.0 | -10.9 | 11.9 | -6.7 | 41.8* | 3.8 | 8.4
COc1ccc(CC(=O)NCc2cccc(CNC(=O)Cc3ccc(OC)c(OC)c3)c2)cc1OC | 1.8 | 5.1 | -8.8 | -11.1 | -22.2 | -5.7 | / | /
CCOc1ccc(S(=O)(=O)Nc2cc(SCC(=O)O)c(O)c3ccccc23)cc1 | 24.2 | -0.5 | -10.1 | 4.9 | -8.3 | 10.2 | / | /
Cc1ccoc1C(=O)Nc1ccc(CC(=O)O)cc1 | 0.0 | 16.0 | 4.0 | 83.3* | -17.8 | 76.2* | 69.8* | 65.7*
CCOC(=O)[C@@]12CN(C(=O)OC(C)(C)C)CC=C1N(Cc1ccc(OC)cc1)C(=O)[C@H]2CC(=O)NCCCCc1ccccc1 | / | / | / | -10.0 | / | -2.4 | / | /
CN1CC=C(c2ccccc2)N(c2ccc(Br)cc2)C1=O | / | / | / | 1.9 | / | 26.2 | / | /
COCCn1c(C)cc(C2=NNC(=Nc3ccccc3F)SC2)c1C | 87.1* | 85.0* | -5.1 | 84.1* | 83.8* | 90.0* | 35.7* | 80.5*
CCN(C(C)=O)c1cnc(C=NNC(N)=S)c2ccccc12 | 66.4 | 40.6 | -1.1 | -10.5 | 15.7 | 2.0 | / | /
Cc1ccc(SCc2cc(=O)[nH]c(Nc3nc(C)c4ccc(C)cc4n3)n2)cc1 | 14.7 | 16.6 | -2.4 | -22.6 | -53.5 | -6.8 | / | /
CCCCCCCCCCn1ccc(=N)cc1 | 85.7* | 71.3* | 97.0* | 26.5 | 47.5 | 82.1* | 13.1* | 79.2*
